# High-throughput results (PubChem BioAssay)
# A selection: hits, their analogues and other compounds. The true share with any hit is near 2.9%.
# Rango release inh: inhibitors of RanGTP-induced Rango-importin beta complex dissociation. Potency, µM (highest dose often 46.1 µM), for the others: at the top dose activity change, negative = inhibition. O95149+P62826. AID 540253. Biochemical FRET Rango-importin beta, RanGTP-induced dissociation. 340,000 tested, 0.071% active; further: potency means the concentration at half of the fitted maximal effect; % of control where 0% means no effect; nearly all actives have a fitted effect of over 45% in size
#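 Compounds sat 5 min at room temperature with 0.1 uM Rango biosensor plus 0.25 uM importin beta, then FRET pre-read. RanGTP-RCC1 (0.6 uM Ran, 2mM GTP, 0.2 uM RCC1) added for 45 min, and the CFP/YFP post-read measured blocked complex dissociation.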
# D3 antag: blocks the human D3 dopamine receptor. P35462. 360,000 tested, 2.5% active. D3R cells, DiscoveRx beta-arrestin luminescence, antagonist mode; stronger effect = lower value. max response, negative = inhibition, %; in the data active means max response below about -50%; inconclusive means no clear call, values can overlap the other calls; further: on the % scale 0 is the no-effect control and ±100 the full control effect
#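 Cells expressing the human receptor were seeded at 1500 cells/well, incubated overnight at 37 degrees C in 5% CO2, then exposed to library compounds with dopamine controls for 90 minutes at 37 degrees C before luminescent detection.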
# DRD3 agonist: agonists of human D3 dopamine receptor. 410,000 tested, 0.58% active. P35462. D3R DiscoveRx beta-arrestin cells, luminescence, 90 min. max activation, %; in the data active means max activation above about 30%; further: 0% is about no effect
#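 Agonist-mode cell screen: cells plated at 1500/well and incubated overnight at 37 °C, then exposed to library compounds for 90 min at 37 °C. Detection reagent was added for 30–60 min at room temperature, and luminescence was read.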
# PTAP TSG101 blk: blocks PTAP/TSG101 interaction to inhibit HIV-1 budding. Q99816. Potency, µM (doses to about 115 µM), for the others: at the top dose activity change, negative = inhibition, usual class: inhibitors. Fluorescence polarization, FITC-PTAP peptide / Tsg101 binding. 340,000 tested, under 10 active; active means well fitted inhibition curve with a large enough effect in the main read-out, with a control signal flat, not every such curve was filed as active; inconclusive means small, poorly fitted or top-dose-only effect, or effect the other way, or a change in a side signal; inactive means no such curve, though single readings can be large or run the other way; further: potency means the concentration at half of the fitted maximal effect; % of control where 0% means no effect
# Target sequence (Q99816 whole entry, looked up): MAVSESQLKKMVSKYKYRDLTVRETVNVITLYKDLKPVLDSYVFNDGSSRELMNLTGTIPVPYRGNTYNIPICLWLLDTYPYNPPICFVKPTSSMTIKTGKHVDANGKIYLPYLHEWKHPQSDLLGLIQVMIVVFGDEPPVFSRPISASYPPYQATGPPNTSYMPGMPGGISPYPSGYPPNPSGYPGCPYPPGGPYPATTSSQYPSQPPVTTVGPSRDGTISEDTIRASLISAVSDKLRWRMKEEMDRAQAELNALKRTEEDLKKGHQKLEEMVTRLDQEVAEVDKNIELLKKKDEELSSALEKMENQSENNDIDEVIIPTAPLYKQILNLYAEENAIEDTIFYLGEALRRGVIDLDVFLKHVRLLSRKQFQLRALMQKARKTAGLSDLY
#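 Tsg101 binding domain (10 uM final) was mixed with compound and a FITC-labeled PTAP peptide (50 nM final) in HEPES pH 7.5 buffer with NaCl, Tween 20, EDTA and TCEP; fluorescence polarization was read after 20 min at r.t.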
# Rango complex inh: prevents formation of the Rango-importin beta complex; Rango CFP/YFP FRET sensor + importin beta, 45 min; Potency, µM (series often up to 92.2 µM), for inactives: at the top dose inhibition of complex formation; 340,000 tested, 0.031% active;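 further: potency means the concentration at half of the fitted maximal effect; 0% = DMSO wells and 100% = buffer wells lacking importin beta; nearly all actives have a fitted effect of over 15% in size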
#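 Inhibition scored from the CFP 486 nm/YFP 530 nm FRET ratio 45 min after adding 0.125 microM importin beta to 50 nM Rango biosensor preincubated 5 min with compound (room temperature, PBS with DTT, Tween-20, BSA). No-importin wells as positive control.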
# MmCpn inh: M. maripaludis TRiC chaperonin inhibition; 330,000 tested, 0.031% active; Potency, µM (series often up to 76.9 µM), inactives show at the highest dose activity, negative = inhibition, actives largely listed as inhibitors; purified Mm-Cpn ATPase, ADP Transcreener TR-FRET; active means well fitted inhibition curve with a large enough effect; inconclusive means small, poorly fitted or top-dose-only effect; further: potency means the concentration at half of the fitted maximal effect; on the % scale 0 is the no-effect control and ±100 the full control effect; nearly all actives have a fitted effect of over 80% in size
#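 Compound-treated chaperonin, 25 nM final, turns over 10 uM ATP at 37°C for 30 min following a 10 min preincubation; ADP generated competes with ADP-d2 for Eu-cryptate antibody, lowering FRET.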
# The depositor's hits bear a star; ? = inconclusive; . = not tested or not shown; [ ] = dose if it differs, or a comment. Unless noted, the call rests on the fitted dose curve.
SMILES,Rango release inh,D3 antag,DRD3 agonist,PTAP TSG101 blk,Rango complex inh,MmCpn inh
COc1ccccc1CNC(=O)CC(c1ccc(C)cc1)N1Cc2ccccc2C1=O (stereo unspecified),.,.,-5,.,.,.
CCn1cc(C(=O)NCCc2ccccc2)c(=O)c2cc(S(=O)(=O)N(C)C3CCCCC3)ccc21,.,.,5,.,.,.
C[C@@H](O[C@H]1OCCN(Cc2n[nH]c(=O)[nH]2)[C@H]1c1ccc(F)cc1)c1cc(C(F)(F)F)cc(C(F)(F)F)c1,.,.,14,.,.,.
Cc1cc(C)c2c(n1)sc1c(=O)n(Cc3ccccc3Cl)nnc12,-5%,-51*,3,-7%,0%,-1%
COc1ccc(/C=C/C(=O)NC(=S)N2CCOCC2)cc1,-16%,-11,0,-2%,-2%,0%
COc1ccc(C(=O)NC2CC3CCCC(C2)N3CC(C)C)cc1 (stereo unspecified),-5%,2,-6,1%,-2%,1%
O=C(CSc1n[nH]c(=O)n1C1CC1)c1ccc(F)cc1,34%,-60*,-21,-5%,0%,-3%
COc1ccc(NC(=O)c2ccc(Br)c(S(=O)(=O)N3CCOCC3)c2)cc1,4%,10,9,0%,-1%,1%
CCOC(=O)C(=Cc1ccc(F)cc1)C(=O)OCC,.,.,.,.,.,2%
CC(C)NS(=O)(=O)c1ccc(NC(=O)C(C)Oc2ccc(C(=O)c3ccccc3)cc2)cc1 (stereo unspecified),61%,-54*,-13,2%,1%,-2%
Cc1ccc(CN=Cc2[nH]c3ccc(Br)c(Cl)c3c2O)cc1,-21%,-101*,-26,7%,?,-2%
NC(=O)SCC(=O)Nc1ccc(Cl)cc1,0%,-53*,-11,-7%,-1%,-4%
OC(c1ccccc1)(c1ccccc1)C1CCN(CCCOc2ccc3c(c2)CCCC3)CC1,.,-17,5,.,.,.
CCCS(=O)(=O)N1CCC(C(=O)NCCN2CCC(Cc3ccccc3)CC2)CC1,0%,-57*,5,-9%,0%,-1%
CC1(C(=O)NC2CCN(Cc3ccccc3)CC2)CCN1Cc1ccc2ccccc2c1 (stereo unspecified),.,-97*,-11,.,.,.
CCOC(=O)c1c(CN(C)C)oc2cc(CN(C)C)c(O)c(CSc3ccccc3)c12,0%,-59*,-21,-2%,-1%,2%
Cc1ccc(NC(=O)CCN2CCC(C)CC2)cc1,-9%,-62*,-22,-4%,0%,-2%
c1ccc(OCCOCCN2CCc3ccccc3C2)cc1,-9%,-111*,-18,-2%,-3%,-2%
Cn1cc(CN2CCN(c3ccccc3)CC2)c2ccccc21,1%,-79*,-49,-3%,-1%,-5%
COc1ccc(-c2cn3cccnc3n2)cc1NC(=O)c1c(F)cccc1F,.,.,0,.,.,.
CCCCCSc1nnc2c(n1)OC(CC)Nc1ccc(Br)cc1-2 (stereo unspecified),.,.,-2,.,.,.
Cc1ccc(S(=O)(=O)c2nc(-c3ccc(Cl)cc3)oc2N2CCCCCC2)cc1,.,.,8,.,.,.
COc1ccc(C[C@H]2CN3C(=NC[C@@H]3Cc3ccccc3)N2CCNC(=O)CCC2CCCCC2)cc1,9%,-62*,-32,-4%,2%,.
Cc1cc(N2CCN(C)CC2)nc(=S)[nH]1,-5%,-81*,-17,0%,5%,4%
COc1ccc(CCNC(=O)CSc2cc(=O)n(C)c3ccccc23)cc1OC,.,.,-6,.,.,.
CCOc1ccccc1CNS(=O)(=O)c1ccc2c(c1)CCCN2C(C)=O,.,.,-2,.,.,.
O=[N+]([O-])c1cccc(-c2ccc(CN3CCN(c4ccccc4)CC3)o2)c1,19%,?,11,-1%,4%,0%
